Reference: ChEMBL document CHEMBL4513216, “Probing the Open Global Health Chemical Diversity Library for Multistage-Active Starting Points for Next-Generation Antimalarials” (ACS Infect Dis, 2020)
About 2,100 (3.2%) of roughly 65,000 compounds showed an effect of 50% or more. The median lay at about -52%. The sample holds strong results, similar compounds and a random draw of the others, so the mix is not that of the screen.

The compounds below were run on Plasmodium falciparum (assay: Screen against P. falciparum Asexual Blood Stage (ABS), at 5uM). Details: tested at 5 uM.
Format: functional, Dd2

Row | SMILES | INHIBITION [%]
1 | NC(=O)c1cnn2c1NCC(CNCC1(c3ccccc3)CCC1)C2 (centres undefined) | 22.7
2 | O=C(Cc1ccsc1)N1CCN(CCOc2ccccc2)CC1 | 19.5
3 | Cc1nc(NCCC23CCCN2CCC3)cc(C2CCNCC2)n1 | -50.1
4 | CCc1ncc(C(=O)N2CC[C@H]3CC[C@@H](C2)N3C)cn1 | -3.55
5 | COC(=O)c1ccc(C2SCC(=O)Nc3c2cnn3C2CCCC2)cc1 (centres undefined) | -86.9
6 | CCN(CCN(C)C)c1nc(CCN)nc2sc(C)c(C)c12 | 89.8
7 | CC(Cc1c(F)cccc1F)NC(=O)Nc1cnn(CC(N)=O)c1 (centres undefined) | -77.1
8 | CCc1cc(N2CCNCC2)n2nc(C)c(C)c2n1 | -115
9 | CN1C[C@H]2N(c3ncccn3)CCC[C@@]2(C(=O)NCC2CC2)C1 | -48.6
10 | CC1CN(CCc2ccncc2)CCO1 (centres undefined) | -107
11 | O=C(Cc1c[nH]c2ccccc12)N1CCC(Nc2ccccc2)CC1 | -7.04
12 | Cc1cc(S(=O)(=O)N2C[C@H](C3CC3)[C@@H](N)C2)c(C)s1 | 86.1
13 | Cc1cn2c(n1)C(CNCc1cccc3c1OCO3)CCC2 (centres undefined) | 82.1
14 | O=C1CN(C(=O)c2ccc(F)cc2)CC(O)CN1Cc1cccs1 (centres undefined) | 88.8
15 | CC(=O)Nc1ccc(-c2ccccc2CCN)cc1 | -115
16 | Cc1cc(CN2CCC(CNS(=O)(=O)c3ccc(Br)s3)CC2)c(C)o1 | 91.6
17 | CCc1cc(N2CCN3CCCCC3C2)n2nccc2n1 (centres undefined) | 6.52
18 | CC(C)OC(=O)N1C[C@@H]2CC[C@H]1CN(Cc1cccnc1)C2 | -128
19 | N#CC1(c2ccccc2)CCN(C(=O)CN2C(=O)CCNC2=O)CC1 | -90.6
20 | O=C(NC1CCC1)[C@H]1C[C@H]2NCCO[C@@H]2C1 | -269
21 | O=C(Nc1cccnc1)[C@H]1COC[C@H]2CN(C3CCCC3)C[C@H]21 | 12.5
22 | c1ccc(CN2CCN3C[C@H](Oc4cccnc4)C[C@H]3C2)nc1 | -10.5
23 | CC(C)N1CCC(NCc2cccnc2N(C)Cc2ccccc2)CC1 | 84.1
24 | OCCN1CCC2(CC1)CC(NCc1ccccn1)c1ccccc1O2 (centres undefined) | 70.8
25 | Cn1cncc1CN1C[C@@H]2OCCN(c3ncccn3)[C@@H]2C1 | -99.1
26 | O=C1CSC(c2ccncc2)c2c[nH]nc2N1 (centres undefined) | -101

Row | SMILES | INHIBITION [%]
27 | COCCN1CCC12CCN(c1ncccn1)C2 (centres undefined) | -86.1
28 | CC(=O)N1CCC2(CN(CC3CCCC3)C2)C1 | -99.3
29 | CC(C)N1CCO[C@H]2CN(C(=O)c3ccncc3)C[C@H]21 | -69.9
30 | c1cnc(NC[C@H]2OC[C@@H]3CCN(Cc4ccncc4)C[C@@H]32)nc1 | -102
31 | O=C(Cn1ccc2c(Cl)cccc21)N1CCC2(CC1)OCCO2 | -85.8
32 | Cc1nc(CCN)cc(N2CCC(O)(c3ccc(Cl)cc3)CC2)n1 | 91.7
33 | COCCNC(=O)[C@@]12CCO[C@@H]1CCN(Cc1ccncc1)C2 | -51.1
34 | COCC1CC2(CCN(Cc3cccc(C#N)c3)CC2)CN1C(C)C (centres undefined) | 73.2
35 | O=C1CSC(c2ccc(O)c(Cl)c2)c2c(n(C3CCOCC3)[nH]c2=O)N1 (centres undefined) | -57.7
36 | c1cnnc(N2CCCC2CNc2ncnc3ccccc23)c1 (centres undefined) | 81.1
37 | Cc1noc(C)c1CN1CC[C@H]2O[C@@H](C(=O)N3CCCC3)CC[C@H]21 | -58.1
38 | Cc1ccc(CN2CCC3(CC2)CCN(Cc2ccoc2)CC3)cc1 | 92.7
39 | c1cnc(NC[C@H]2OC[C@@H]3CCN(Cc4cccnc4)C[C@@H]32)nc1 | -37.6
40 | COc1cccc(CNCc2cccnc2-n2cccn2)c1OC | 70.1
41 | CC(C)CNC(=O)N1C[C@H]2CCN[C@H]2C1 | 14
42 | Cc1ncsc1CN1C[C@H](OCc2ccncc2)[C@H]2OCCC[C@H]21 | -47.7
43 | CCS(=O)(=O)NC[C@]12COC[C@H]1CN(Cc1ccncc1)C2 | -65.2
44 | CN(C)Cc1cncc2c1CCN(Cc1cnn(C)c1)C2 | -86.8
45 | O=C(NCc1cc2n(n1)CCCNC2)C1(c2ccccc2)CCCCC1 | 73.7
46 | Cc1cnn(CCNCC(O)COc2c(Cl)cccc2Cl)c1 (centres undefined) | 81.9
47 | CC(C)CNC(=O)C1(Cc2ccccc2-c2cccs2)CCNC1 (centres undefined) | 71.7
48 | CC(C)CN1CCC2(CC(C(=O)NCc3cccnc3)=NO2)C1 (centres undefined) | -53.1
49 | O=C(Nc1cccnc1)[C@H]1CN(C2CCCC2)C[C@H]2OCC[C@@H]12 | -39.7
50 | CN1CCCN(C(=O)c2ccnn2-c2ccc3ccccn23)CC1 | 70.8
51 | O=S1(=O)CCC(n2cc(C3=CCN(CCc4ccccc4)CC3)cn2)C1 (centres undefined) | -45.5
52 | COCCN1CC=C(c2cccc(OC)c2)CC1 | 13.9

Row | SMILES | INHIBITION [%]
53 | Cc1cc(C(=O)N2CC[C@@H](N(C)C)[C@@H]2Cc2ccccc2)no1 | 74.4
54 | COc1c(C2SCC(=O)Nc3[nH]ncc32)cc2c(c1OC)OCO2 (centres undefined) | -32.3
55 | Fc1cccc(CN2CCC3(CCN3c3ncccn3)C2)c1 (centres undefined) | 27.1
56 | Cc1nc(CC(=O)N2CCN(C(C)c3ccccc3F)CC2)cs1 (centres undefined) | -60.5
57 | CNC(=O)[C@H]1C[C@@H]2CN(Cc3cccnc3OC)C[C@@H]2N1C(C)C | 21.8
58 | CCn1ccnc1CN1CCCN(C(=O)Cc2csc(C)n2)CC1 | -15.3
59 | Cc1cc(CN2CC[C@H]3C[C@H](C)O[C@@H]3C2)no1 | -86.2
60 | CC(C)N(C)Cc1cnc2n1CCN(C(=O)NC1CCCC1)C2 | 83.4
61 | Cc1noc(C)c1CN1CC[C@H]2C[C@H](c3ccncn3)O[C@@H]2C1 | -66.9
62 | c1ccc(-c2nc3c(c(NCc4n[nH]c5c4CCC5)n2)CCNC3)cc1 | 89.6
63 | Cc1nc(CN2CCOC3(CCCC3)C2)oc1C | -101
64 | CC(C)c1ccccc1OCCNC(=O)N1CCC2(CC1)OCCO2 | -63.2
65 | O=C(NCc1ccccn1)[C@]12COC[C@H]1CN(C1CCC1)C2 | -26.3
66 | CN1CCC(N(Cc2ccco2)S(=O)(=O)c2ccc(Br)cc2Cl)CC1 | 74.7
67 | CCn1ccnc1CN1CCCN(C(=O)Cc2ccc(C)nc2)CC1 | -85.3
68 | CCc1noc(CC)c1CC(=O)N1CCCC(N2CCCCC2)C1 (centres undefined) | -22.8
69 | O=C1Nc2ccccc2C12CCN(Cc1cccs1)CC2 | -14.5
70 | c1cncc(CN2CCC3(COCCN(C4CCOCC4)C3)C2)c1 (centres undefined) | -42
71 | CC(=O)C1(c2ccccc2)CCN(C(=O)C2CNCCO2)CC1 (centres undefined) | -81.4
72 | CCCN1CCN(C(=O)c2cnccc2C)[C@H]2CS(=O)(=O)C[C@H]21 | -12.9
73 | O=C(Nc1ccc(Cl)cn1)c1cncc(C2CCNCC2)n1 | 70
74 | Cc1noc(C)c1CN1CCCC2(CCN(C(=O)NC3CC3)C2)C1 (centres undefined) | -183
75 | COCCN1CC[C@H]2OCC[C@@H](C(=O)Nc3cccnc3)[C@@H]2C1 | -67.2
76 | O=C1CO[C@@H]2CN(Cc3nccs3)C[C@H]2N1Cc1ccncc1 | -59.6
77 | N#Cc1cccc(C(=O)NS(=O)(=O)c2ccc(C#N)c(Cl)c2)c1 | -49.2
78 | Cc1cc(NC2CC3(CCN(Cc4csc(C)n4)C3)C2)ncn1 (centres undefined) | -142

Row | SMILES | INHIBITION [%]
79 | O=C(C1CCCCC1)N1CC2(CCNCC2)C1 | -23.1
80 | Cc1cc(C)cc(OCC(=O)N2CCCN(CC(N)=O)CC2)c1 | -21.7
81 | CC(C)C(CNCc1cccc2c1OCO2)N1CCOCC1 (centres undefined) | 76
82 | c1cc(CO[C@@H]2CN(Cc3ccoc3)[C@@H]3CCCO[C@@H]32)ccn1 | -102
83 | Cn1c(CCN2CCN(c3ccc(O)cc3)CC2)nc2ccccc21 | -128
84 | CNC(=O)c1ccc2c(c1)C1(CCN(C(C)C)CC1)C(=O)N2 | -45.1
85 | Cc1cccnc1CN(C)CC1(O)CCCN(CC2CCCCC2)C1=O (centres undefined) | 44.3
86 | O=S(=O)(c1ccc(Cl)cc1)N1C[C@@H]2CCN[C@@H]2C1 | 82
87 | Cc1ccc(CN2C[C@@H]3CCN(Cc4ccncc4)C(=O)[C@H]3C2)s1 | -13.4
88 | NC(=O)CN1CCCN(C(=O)Cc2ccc3c(c2)OCCO3)CC1 | -57.5
89 | O=C(c1ccoc1)N1CCC2(CC1)C(=O)N(CC1CC1)c1ccccc12 | 74.7
90 | Cc1ccc(N2CCO[C@H]3CN(Cc4cnn(C)c4)C[C@H]32)nn1 | 7.68
91 | FC1(F)CCNCC12CCN(c1cccnc1)C2 (centres undefined) | 66.6
92 | CC1=N[C@@]2(CC[C@@H]3CNC[C@@H]32)C(=O)N1CC(C)C | -138
93 | Cc1ccc2c(CC(=O)N(C)CCN(C)C)c(C)[nH]c2c1C | -86.5
94 | Cn1cc(CN2CCCC(CCc3ccccc3C(F)(F)F)C2)cn1 (centres undefined) | 87.9
95 | Cc1cccc(CN2CC3C[C@]3(NC(=O)c3cccc(F)c3)C2)n1 (some centres undefined) | -65.9
96 | CCCN1CCC2(Cc3ccccc3NC2=O)C1 (centres undefined) | -3.59
97 | CCCC(=O)NS(=O)(=O)c1ccc(C#N)c(C(F)(F)F)c1 | -56
98 | O=C(NCCN1CCCCC1)C(c1ccccc1)N1CCCC1 (centres undefined) | 80
99 | O=C(C1CCC1)N1CC[C@]2(O)CCN(Cc3ncccn3)C[C@@H]2C1 | -55.6
100 | CC(C)N1CCC2(CCN(C(=O)c3cccnc3)CC2)C1 | 5.83
101 | c1cc(COC[C@]23COC[C@H]2CN(Cc2ccncc2)C3)ccn1 | -118
102 | Cn1cc(CN2CC[C@H]3[C@H]2CC(=O)N3Cc2ccncc2)cn1 | -2.65
103 | CO[C@H]1CCN(C2CCC2)[C@@H]2CN(Cc3ccncc3)C[C@H]12 | -41.2
104 | O=C1[C@H]2CN(C3CCOCC3)C[C@H]2CN1Cc1cccnc1 | -28.2
